Most compounds without a hit are left out; they make up all but 8.1% or so of the library.
MCF10A rereplic = induces DNA re-replication in MCF 10a normal breast cells; Potency, µM (top dose mostly 46.1 µM), most hits filed as activators; MCF 10A DNA re-replication, Hoechst nuclear intensity, 48 h; 350,000 compounds, 2.9% hits; further: nearly all actives have a fitted effect of over 50% in size
KB-3-1 cytotox = KB-3-1 parental cell cytotoxicity. Potency, µM (series often up to 46.1 µM), hits mostly cytotoxic. 400,000 compounds, 1.4% hits. KB-3-1 viability, CellTiter-Glo ATP luminescence, 72 h; further: nearly all actives have a fitted effect of over 60% in size
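Multi-concentration cytotoxicity screen in KB-3-1 cells grown in DMEM lacking phenol red with 10% FBS. After 72 h at 37 °C with compound, ATP-dependent luminescence was recorded.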
SW480 rereplic = DNA re-replication induction in SW480 cells; SW480 DNA re-replication, Hoechst DNA content imaging, 48 h; Potency, µM (highest dose often 46.1 µM), usual class: activators; 340,000 compounds, 1.8% hits; AID 624297; further: nearly all actives have a fitted effect of over 55% in size
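Readout is total intensity of Hoechst-stained nuclei, excited at 405 nm and collected at 500-530 nm. Compound treatment lasted 48 hr at 37 C in 5% CO2 before staining.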
KB-V1 MDR tox = kills drug-selected multidrug resistant KB-V1 cells | KB-V1 MDR cells viability, CellTiter-Glo, 72 h | Potency, µM (top dose mostly 46.1 µM), usual class: cytotoxic | 400,000 compounds, 3.4% hits; further: nearly all actives have a fitted effect of over 60% in size
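KB-V1 cells (P-gp-expressing MDR subline of KB-3-1) in phenol-red-free DMEM with 10% FBS were exposed to library compounds over a concentration series for 72 h at 37 degrees C. Viability read by CellTiter-Glo luminescence; concentration-effect curves fitted after normalization.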
ELG1 repair inh = inhibitors of ELG1-dependent DNA repair in HEK293T cells; HEK293T ELG1-luciferase reporter, luminescence, 16 h; DNA damage induced by 5-fluorouridine; 330,000 compounds, 2.3% hits; Potency, µM (titrated, usually from 46.1 µM), usual class: inhibitors; further: nearly all actives have a fitted effect of over 55% in size
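Quantitative HTS, concentration-response format. 2,000 cells/well co-treated with 5-fluorouridine and compound, 16 hr in 5% CO2 at 37 °C; ONE-Glo luminescence read after 30 min.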
Of the large screens only hits and unclear results are named; the others gave an inactive call; ! = not confirmed by another sample. The call rests on the fitted dose curve; in most records, active means well fitted curve in the direction sought with a large enough effect; inconclusive means small, poorly fitted or top-dose-only effect, or another doubt; inactive means no such curve, though single readings can be large; an effect the other way counts as inactive or inconclusive.

COc1ccc(-c2c/c(=N\c3nc(-c4ccccc4)c(C)s3)c3ccccc3o2)cc1O	MCF10A rereplic inconclusive, KB-3-1 cytotox 5.17µM, SW480 rereplic inconclusive, KB-V1 MDR tox 5.8µM, ELG1 repair inh inconclusive
O=C(Cn1c2c(sc1=O)C1c3ccccc3OCC1CS2)Nc1ccc(Cl)c(Cl)c1 (stereo not drawn)	KB-3-1 cytotox 16µM
COc1cc(NC2CCCCC2O)c2nc(-c3ccc(Cl)cc3)ccc2c1 (stereo not drawn)	MCF10A rereplic 13µM, KB-3-1 cytotox inconclusive, SW480 rereplic 13µM, KB-V1 MDR tox inconclusive
CC(C)Cc1cc(C(=O)N2N=C(C(F)F)CC2(O)C(F)F)c2ccccc2n1 (stereo not drawn)	MCF10A rereplic inconclusive, ELG1 repair inh inconclusive
CCCn1c(N)c(C(=O)CN(C)CC(=O)Nc2ccccc2C(F)(F)F)c(=O)[nH]c1=O	ELG1 repair inh 9.2µM
COc1ccc(OC)c2c1cc(C(=O)N[C@@H](C)C(=O)N[C@@H](C(=O)O)c1ccccc1)n2C	KB-V1 MDR tox inconclusive
COc1cc(C(=O)NNC(=O)Cc2ccc(S(=O)(=O)N3CCOCC3)s2)cc(OC)c1OC	none
Cc1ccccc1C(=O)NC(=S)Nc1sc2c(c1C#N)CCC(C)C2 (stereo not drawn)	ELG1 repair inh inconclusive
Cc1nn(CC#N)c(=O)n1-c1ccccc1F	none
Cc1cccc2cc(CN(CC3CCCO3)C(=S)Nc3ccccc3)c(=O)[nH]c12 (stereo not drawn)	MCF10A rereplic inconclusive, KB-V1 MDR tox 3.66µM, ELG1 repair inh 16.4µM
CC1(C)C(=O)Nc2ccccc2N1C(=O)COC(=O)c1ccc(Cl)c(S(=O)(=O)NCc2ccccc2)c1	ELG1 repair inh 21µM
Cc1ccc(NC(=O)CN2C(=O)S/C(=C\c3ccccn3)C2=O)cc1	none
CCc1cc(C(=O)NC2CCCN(Cc3ccccc3F)C2)n(C)n1 (stereo not drawn)	SW480 rereplic 2.1µM, KB-V1 MDR tox inconclusive, ELG1 repair inh inconclusive
Cc1cc(OCC(O)CNC(C)c2ccccc2)ccc1C(C)C (stereo not drawn)	MCF10A rereplic inconclusive, KB-3-1 cytotox inconclusive, SW480 rereplic inconclusive, KB-V1 MDR tox 16µM, ELG1 repair inh inconclusive
CCC(=O)c1ccc(N2CCN(C(=O)c3ccc(Br)cc3)CC2)c(F)c1	KB-V1 MDR tox 14.6µM
CCC(C)Sc1nc2c(c(=O)[nH]c(=O)n2C)n1Cc1ccc(Cl)cc1 (stereo not drawn)	MCF10A rereplic inconclusive, KB-3-1 cytotox inconclusive, KB-V1 MDR tox 9.2µM
COc1cccc(N=C2CC(C)(C)CC(=O)/C2=C(/O)c2ccccc2)c1	none
COc1ccc(C(C(=O)NC2CCCCC2)N(C(=O)CCl)c2ccc(OC)cc2)cc1 (stereo not drawn)	MCF10A rereplic 18µM, KB-3-1 cytotox 5.8µM, SW480 rereplic inconclusive, KB-V1 MDR tox 3.7µM, ELG1 repair inh inconclusive
Cc1ccc(CNC(=O)CCS(=O)(=O)c2ccc3c(c2)CC(C)N3C(=O)C2CC2)cc1 (stereo not drawn)	MCF10A rereplic 10µM, KB-3-1 cytotox 21µM, SW480 rereplic inconclusive
O=C(NC(=S)Nc1cc(Cl)ccc1N1CCOCC1)c1ccccc1[N+](=O)[O-]	ELG1 repair inh 16.4µM
COc1ccccc1C(=O)Nc1nc2ccccc2s1	KB-3-1 cytotox inconclusive, KB-V1 MDR tox inconclusive, ELG1 repair inh inconclusive
Cc1ccccc1C(=O)OCC(=O)NCc1ccco1	ELG1 repair inh inconclusive
Cc1ccc(C(c2nnnn2CCc2ccccc2)N2CCSCC2)cc1 (stereo not drawn)	KB-V1 MDR tox inconclusive
COc1ccc(NC(=S)NCCc2ccccc2OC)c(OC)c1	KB-3-1 cytotox inconclusive, KB-V1 MDR tox 21µM
CN(C1CCCCC1)S(=O)(=O)c1ccc(NC(=O)CCC(=O)O)cc1	none
CC(=O)Nc1ccc(NC(=O)C(C)OC(=O)c2ccc(S(=O)(=O)N3CCCCCC3)cc2)cc1 (stereo not drawn)	MCF10A rereplic 15µM, KB-3-1 cytotox inconclusive, SW480 rereplic inconclusive, KB-V1 MDR tox inconclusive
COc1ccccc1N1CCN(C(=O)C2CCCN(S(=O)(=O)c3ccc4c(c3)oc(=O)n4C)C2)CC1 (stereo not drawn)	KB-3-1 cytotox 10.3µM!, KB-V1 MDR tox inconclusive, ELG1 repair inh inconclusive
Cc1ccc2c(c1)N(CC(=O)N1CCCCC1c1cccnc1)C(=O)CO2 (stereo not drawn)	none
CCCN1CCN(CCCNC(=O)c2c(C)nn(-c3ccc(F)cc3)c2-n2cccc2)CC1	KB-V1 MDR tox inconclusive (no result: MCF10A rereplic, SW480 rereplic, ELG1 repair inh)
Cc1cc(Nc2ccccc2)n2nc(C)c(-c3ccccc3)c2n1	SW480 rereplic inconclusive, KB-V1 MDR tox inconclusive
COc1ccc(OC)c(C(=O)COC(=O)CNC(=O)c2ccccc2)c1	MCF10A rereplic inconclusive, SW480 rereplic inconclusive
CC1(C)Cc2ccccc2C(=NCC(=O)O)N1	none
c1ccc(NC2=NCCN2CCCC2CCCCC2)cc1	SW480 rereplic 0.26µM
CCC(Oc1ccccc1)C(=O)N1CCN(CC)CC1 (stereo not drawn)	none
COc1ccc(NC(=O)c2sc3nc(-c4cccnc4)ccc3c2N)cc1	MCF10A rereplic inconclusive, SW480 rereplic 14.6µM
Cc1ccc(NC(=O)c2ccc(C)c(S(=O)(=O)N3CCOCC3)c2)nc1	KB-V1 MDR tox 14.6µM
C/C(CC(=O)Nc1cc(C)ccn1)=N\NC(=O)c1cccc(C)c1O	MCF10A rereplic inconclusive, KB-3-1 cytotox inconclusive, SW480 rereplic 12µM, KB-V1 MDR tox inconclusive, ELG1 repair inh inconclusive
Cc1nc(SCc2nc3ccccc3[nH]2)c2oc3cc(Br)ccc3c2n1	KB-3-1 cytotox inconclusive, ELG1 repair inh 18.3µM
CCOc1ccc(N(CC(=O)N2CCN(C(=O)CN(c3ccc(OCC)cc3)S(C)(=O)=O)CC2)S(C)(=O)=O)cc1	none
CC(C)CNC(=O)c1ccccc1NC(=O)CCSc1ccccc1	MCF10A rereplic inconclusive, KB-V1 MDR tox 20.6µM
COc1ccc(CCNC(=O)CCN2C(=O)COc3ccc(C)cc32)cc1OC	KB-V1 MDR tox inconclusive
Cc1cc2c(cc1C)-c1nnnn1C(C)(C)C2	KB-V1 MDR tox inconclusive
COc1ccc(OC)c(C2C3=C(COC3=O)Nc3cc4c(cc32)OCO4)c1 (stereo not drawn)	MCF10A rereplic 0.259µM, KB-3-1 cytotox 0.058µM, SW480 rereplic 0.146µM, KB-V1 MDR tox 1.16µM
Cc1sc2ncn(CC(=O)N3CCN(c4ccccc4F)CC3)c(=O)c2c1S(=O)(=O)N1CCOCC1	none
Cc1ccc(C(=O)N/N=C2\CCc3ccccc32)c(C)c1	KB-V1 MDR tox 23µM, ELG1 repair inh inconclusive
CCc1ccccc1NC(=O)C(C)n1nc(-c2ccc(C)c(C)c2)ccc1=O (stereo not drawn)	none (no result: MCF10A rereplic, SW480 rereplic, ELG1 repair inh)
COc1ccc(/C=N/NC(=O)C2COc3ccccc3O2)cc1OC (stereo not drawn)	none
CCNC(=O)/C(C#N)=C/c1c(N2CCN(c3ccc(OC)cc3)CC2)nc2c(C)cccn2c1=O	SW480 rereplic inconclusive, ELG1 repair inh 23µM
COC(=O)CC(=O)CSc1nc2c(cc1C#N)CCCCC2	MCF10A rereplic inconclusive, ELG1 repair inh inconclusive
CC(C)OC(=O)CSc1nc2ccccc2s1	ELG1 repair inh inconclusive
COc1ccc(OC)c(-c2csc(N(C)C(=O)Cc3ccccc3)n2)c1	KB-V1 MDR tox inconclusive, ELG1 repair inh inconclusive
CCC(c1nnnn1CCOC)N(Cc1ccc(C)cc1)Cc1cc2cc(OC)ccc2[nH]c1=O (stereo not drawn)	KB-3-1 cytotox inconclusive, KB-V1 MDR tox 23µM, ELG1 repair inh inconclusive

Screening results: PubChem, National Center for Advancing Translational Sciences (NCATS)
